The first assay has as its system BRSK1. Conditions: concentration: 1 μM, replicates: in singlicate; n = 1.
As for `O=C(Nc1n[nH]c2nc(-c3ccccc3O)ccc12)C1CC1` [SB-711880], the “%Inh” value was 38%. For `CCn1c(-c2nonc2N)nc2c(-c3ccccc3)ncc(OCCCN)c21.O=C(O)C(F)(F)F.O=C(O)C(F)(F)F` [GSK260205], the “%Inh” value is on record as 0%. Take `Cc1ccc(NC(=O)c2ccnc(N3CCCCC3)c2)cc1-c1ccc(C(=O)NCC2CC2)cc1` [GW775610]: the “%Inh” value worked out at 9%.

Consider `O=C(O)C(F)(F)F.O=c1[nH]ccc2nc(N[C@@H]3CCNC3)nc(Nc3ccc4c(c3)S(=O)(=O)CC4)c12` [GSK2181306], for which the “%Inh” value came out at 52%.

Consider `Cc1ccccc1CC(=O)N1CCc2cc(-c3cn(C)c4ncnc(N)c34)ccc21` [GSK2603346], for which the “%Inh” value was determined as 0%. As for `Cc1ccc(O)cc1Nc1ccnc2cc(-c3ccc(CN4CCCCC4)o3)ccc12` [GW557777], the “%Inh” value is reported as 0%. As for `COc1ccc(C2=C(Nc3cccc(O)c3)C(=O)NC2=O)cc1` [SB-390766], the “%Inh” value was determined as 7%. Turning to `Cc1ccc(O)cc1Nc1ccnc2ccc(C(C)(C)C)cc12` [GW856805], the “%Inh” value is 5%.

`O=C(Nc1n[nH]c2nc(-c3ccccc3)ccc12)C1CC1` [SB-708999]: the “%Inh” value worked out at 54%. The same measure, in the same setting: the value for `NCCC(NC(=O)c1cc(Br)c(-c2ccnc3[nH]ccc23)s1)c1ccccc1.O=C(O)C(F)(F)F.O=C(O)C(F)(F)F` (centres unmarked) [GSK1307810] was 1%; that for `CCOc1nccc(-c2c(-c3ccc(F)cc3)ncn2C2CCNCC2)n1` [SB-249175] was 0%. For the molecule `CN1CCN(Cc2ccc(NC(=O)Nc3ccc(N(C)c4ccnc(Nc5ccc(CS(C)(=O)=O)cc5)n4)cc3)cc2)CC1.Cl` [GW827654], the “%Inh” value turned out to be 19%. On the same count and under the same terms, to `Cn1cc(-c2ccc3c(c2)CCN3C(=O)Cc2cc(F)cc(F)c2F)c2c(N)ncnc21` [GSK2634140] belongs 6%; to `Cl.Cl.NCC(NC(=O)c1cc(-c2cccnc2)c(-c2ccnc3[nH]ccc23)s1)c1ccccc1` (centres unmarked) [GSK1323434], 5%; to `Cc1ccc(NC(=O)c2cccc(N3CCCCC3)c2)cc1-c1ccc(C(=O)NCC2CC2)cc1` [GSK1917008], 6%. Same read-out and setting: to `Cc1nn2c(=O)cc(N3CCO[C@H](C)C3)nc2n1Cc1cccc(Cl)c1Cl` [GSK2373693] belongs 3%; to `Cl.N#CCc1ccc(Nc2nccc(Nc3ccc(Oc4ccccc4)cc3)n2)cc1` [GW639905], 0%; to `Cn1cc(-c2cnc(N)c3c(-c4ccc5c(c4)CCN5C(=O)Cc4ccccc4)csc23)cn1` [GSK2593074], 0%. The same measure, in the same setting: the value for `CC(=O)Nc1cn2nc(Oc3cccc(NC(=O)c4cccc(C(F)(F)F)c4)c3)ccc2n1` was 0%; that for `O=C(Nc1n[nH]c2cc(-c3cccs3)ccc12)C1CC1` [SB-731284] was 54%; that for `CN(c1ccc(NC(=O)Nc2cccc(Cl)c2)cc1)c1ccnc(N)n1.Cl` [GW830707] was 0%. Regarding `CCn1cnc2c(NCc3ccccc3)ncnc21` [SKF-96418], the “%Inh” value was determined as 0%. Same read-out and setting: to `CC(C)(C)c1ccc(C(=O)Nc2cn3cc(-n4ccnc4)ccc3n2)cc1` belongs 31%; to `COc1cc(Nc2nccc(N3CCC(NS(=O)(=O)c4ccc(NC(C)=O)cc4)CC3)n2)cc(OC)c1OC` [GSK1379825], 0%; to `CCNC(=O)/C=C/c1n[nH]c2cc(Sc3ccccc3C(=O)NC)ccc12`, 38%.

A further assay concerns BRSK2. The note with it: concentration: 1 μM, replicates: in singlicate; n = 1.
Regarding `CN(c1ccc2c(c1)nc(NCc1ccccc1)n2C)c1ccnc(Nc2ccc(CS(C)(=O)=O)cc2)n1.Cl` [GW811603], the “%Inh” value is on record as 0%.

Consider `COc1cccc(C2=C(Nc3cccc(O)c3)C(=O)NC2=O)c1` [SB-390771], for which the “%Inh” value is recorded as 7%. In the case of `O=C(Nc1c(F)cccc1F)c1cc(C(=O)c2ccccc2F)c[nH]1` [GSK1326180], the “%Inh” value stood at 0%. `CC(C)c1nc(-c2ccc(F)c(NS(=O)(=O)c3c(F)cccc3F)c2)c(-c2ccnc(Nc3ccc(N4CCOCC4)nc3)n2)s1` [GSK1804250]: the “%Inh” value is listed as 0%. Same read-out and setting: to `Cl.O=C(Nc1ccc(Oc2ccc3[nH]c(NC(=O)c4ccco4)nc3c2)cc1)Nc1cc(C(F)(F)F)ccc1F` [GW683134] belongs 0%. For `c1ccc(Oc2ccc(Nc3ccnc4cc(-c5ccc(CN6CCCCC6)o5)ccc34)cc2)nc1` [GW567143], the “%Inh” value stood at 0%.

`N#CC1(c2cccc(C(=O)Nc3cccc(Oc4ccc5nc(NC(=O)C6CC6)sc5n4)c3)c2)CC1`: the “%Inh” value was 0%. On the same count and under the same terms, to `CNc1nccc(-c2ccc3c(N)n[nH]c3c2)n1` [GSK2206003] belongs 15%; to `COc1cccc(NC(=O)NCCNc2ccnc(Nc3ccc(F)cc3)n2)c1` [GSK1379879], 0%; to `Cc1cccc(Nc2nc(N[C@H]3CCCC[C@H]3N)ncc2C(N)=O)c1.Cl` [GSK986310], 13%.

As for `COC(=O)Nc1nc2cc(Oc3ccc(NC(=O)Nc4cccc(SC)c4)cc3)ccc2[nH]1.Cl` [GW697999], the “%Inh” value is given as 10%.

For `CN(c1ccc(NC(=O)N2CCN(CCCN3CCOCC3)CC2)cc1)c1ccnc(Nc2ccc(CS(C)(=O)=O)cc2)n1.Cl` [GW830899], the “%Inh” value is 25%. On the same count and under the same terms, to `O=C(Nc1n[nH]c2nc(-c3ccccc3O)ccc12)C1CC1` [SB-711880] belongs 19%. With `CCn1c(-c2nonc2N)nc2c(-c3ccccc3)ncc(OCCCN)c21.O=C(O)C(F)(F)F.O=C(O)C(F)(F)F` [GSK260205], the “%Inh” value stood at 0%.

As to `Cc1ccc(NC(=O)c2ccnc(N3CCCCC3)c2)cc1-c1ccc(C(=O)NCC2CC2)cc1` [GW775610], the “%Inh” value is reported as 6%. The same measure, in the same setting: the value for `O=C(O)C(F)(F)F.O=c1[nH]ccc2nc(N[C@@H]3CCNC3)nc(Nc3ccc4c(c3)S(=O)(=O)CC4)c12` [GSK2181306] was 46%; that for `Cc1ccccc1CC(=O)N1CCc2cc(-c3cn(C)c4ncnc(N)c34)ccc21` [GSK2603346] was 0%; that for `Cc1ccc(O)cc1Nc1ccnc2cc(-c3ccc(CN4CCCCC4)o3)ccc12` [GW557777] was 0%. Still for that read-out and setting: the value for `COc1ccc(C2=C(Nc3cccc(O)c3)C(=O)NC2=O)cc1` [SB-390766] was 49%; that for `Cc1ccc(O)cc1Nc1ccnc2ccc(C(C)(C)C)cc12` [GW856805] was 20%.

Regarding `O=C(Nc1n[nH]c2nc(-c3ccccc3)ccc12)C1CC1` [SB-708999], the “%Inh” value came out at 37%. On the same count and under the same terms, to `NCCC(NC(=O)c1cc(Br)c(-c2ccnc3[nH]ccc23)s1)c1ccccc1.O=C(O)C(F)(F)F.O=C(O)C(F)(F)F` (centres unmarked) [GSK1307810] belongs 19%. Same read-out and setting: the value for `CCOc1nccc(-c2c(-c3ccc(F)cc3)ncn2C2CCNCC2)n1` [SB-249175] was 11%; that for `CN1CCN(Cc2ccc(NC(=O)Nc3ccc(N(C)c4ccnc(Nc5ccc(CS(C)(=O)=O)cc5)n4)cc3)cc2)CC1.Cl` [GW827654] was 10%.

On to `Cn1cc(-c2ccc3c(c2)CCN3C(=O)Cc2cc(F)cc(F)c2F)c2c(N)ncnc21` [GSK2634140], for which the “%Inh” value came to 0%. Turning to `Cl.Cl.NCC(NC(=O)c1cc(-c2cccnc2)c(-c2ccnc3[nH]ccc23)s1)c1ccccc1` (centres unmarked) [GSK1323434], the “%Inh” value was found to be 0%. Turning to `Cc1ccc(NC(=O)c2cccc(N3CCCCC3)c2)cc1-c1ccc(C(=O)NCC2CC2)cc1` [GSK1917008], the “%Inh” value was found to be 3%. On the same count and under the same terms, the value for `Cc1nn2c(=O)cc(N3CCO[C@H](C)C3)nc2n1Cc1cccc(Cl)c1Cl` [GSK2373693] was 0%; that for `Cl.N#CCc1ccc(Nc2nccc(Nc3ccc(Oc4ccccc4)cc3)n2)cc1` [GW639905] was 0%; that for `Cn1cc(-c2cnc(N)c3c(-c4ccc5c(c4)CCN5C(=O)Cc4ccccc4)csc23)cn1` [GSK2593074] was 7%.

On to `CC(=O)Nc1cn2nc(Oc3cccc(NC(=O)c4cccc(C(F)(F)F)c4)c3)ccc2n1`, for which the “%Inh” value was found to be 0%. For `O=C(Nc1n[nH]c2cc(-c3cccs3)ccc12)C1CC1` [SB-731284], the “%Inh” value turned out to be 30%. Same read-out and setting: the value for `CN(c1ccc(NC(=O)Nc2cccc(Cl)c2)cc1)c1ccnc(N)n1.Cl` [GW830707] was 12%; that for `CCn1cnc2c(NCc3ccccc3)ncnc21` [SKF-96418] was 0%; that for `CC(C)(C)c1ccc(C(=O)Nc2cn3cc(-n4ccnc4)ccc3n2)cc1` was 0%. In the case of `COc1cc(Nc2nccc(N3CCC(NS(=O)(=O)c4ccc(NC(C)=O)cc4)CC3)n2)cc(OC)c1OC` [GSK1379825], the “%Inh” value is recorded as 1%. On the same count and under the same terms, the value for `CCNC(=O)/C=C/c1n[nH]c2cc(Sc3ccccc3C(=O)NC)ccc12` was 24%.

The record behind these values is PMC5540273 (PLoS ONE, 2017).
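Further: KINOMEscan kinase panel screen.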
